# This is a sample that favours compounds with a hit; in the whole collection about 18% have one here.
# TDP1 cell noCPT: qHTS for Inhibitors of human tyrosyl-DNA phosphodiesterase 1 (TDP1): qHTS in cells in absence of CPT; DT40 Tdp1-/- hTDP1 cells, no CPT, ATP luminescence, 48 h; Potency, µM (doses to about 46.2 µM), without a hit: top-dose activity change, negative = growth inhibition, hits mostly inhibitors; 15% of 420,000 active; note: potency is the fitted concentration of half-maximal effect; % is set by controls: 0 for no effect and ±100 for the full control effect; nearly all actives have a fitted effect of over 55% in size
#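 No-CPT arm: Tdp1-/-;hTDP1 DT40 cells (400/well) plus compounds, incubated ≥48 hr at 37 °C. Readout CellTiter-Glo luminescence.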
# HepG2 viability: qHTS for Inhibitors of TGF-b: Cytotox Counterscreen | HepG2 CAGA-GFP viability, ATP luminescence, 18 h | Potency, µM (top dose mostly 46.1 µM), for the others: at the highest dose activity change, negative = cytotoxicity, actives largely listed as cytotoxic | 0.76% of 410,000 active | AID 588856, 2011; note: potency is the fitted concentration of half-maximal effect
#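 CellTiter-Glo luminescence gave cytotoxicity after 18 hours at 37 degrees C. The cells were HepG2 CAGA-GFP in 1% FBS DMEM, stimulated with 500 pg/mL TGF-beta after compound addition. %Activity was normalised to no-cell wells (complete cell-killing) and DMSO (no toxicity), and curves were fitted and classified.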
# IL-1B inflam inh: qHTS for Inhibitors of Inflammasome Signaling: IL-1-beta AlphaLISA Primary Screen; THP-1 LPS/ATP IL-1B secretion, AlphaLISA, 16 h; stronger effect = lower value; activity change, % at 57.5 µM; 4.7% of 360,000 active; in the data active = activity change below about -50%; inconclusive = mostly about -30% to -49%; note: % is set by controls: 0 for no effect and ±100 for the full control effect
#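 Secreted IL-1B measured by AlphaLISA bead assay after 16 h compound exposure of THP-1 cells; compounds (final up to 57.5 uM) added 1 h before LPS (250 ng/mL) and ATP (1.25 mM) stimulation; lower signal means less secretion.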
# TDP1 inh: qHTS Assay for Inhibitors of Tyrosyl-DNA Phosphodiesterase (TDP1) | recombinant TDP1, AlphaScreen DNA substrate cleavage | Potency, µM (doses to about 130 µM), inactives show at the top dose activity change, negative = inhibition, most hits filed as inhibitors | 0.28% of 350,000 active; note: potency is the fitted concentration of half-maximal effect; % is set by controls: 0 for no effect and ±100 for the full control effect; nearly all actives have a fitted effect of over 40% in size
# Target sequence (Q9NUW8 whole entry, looked up): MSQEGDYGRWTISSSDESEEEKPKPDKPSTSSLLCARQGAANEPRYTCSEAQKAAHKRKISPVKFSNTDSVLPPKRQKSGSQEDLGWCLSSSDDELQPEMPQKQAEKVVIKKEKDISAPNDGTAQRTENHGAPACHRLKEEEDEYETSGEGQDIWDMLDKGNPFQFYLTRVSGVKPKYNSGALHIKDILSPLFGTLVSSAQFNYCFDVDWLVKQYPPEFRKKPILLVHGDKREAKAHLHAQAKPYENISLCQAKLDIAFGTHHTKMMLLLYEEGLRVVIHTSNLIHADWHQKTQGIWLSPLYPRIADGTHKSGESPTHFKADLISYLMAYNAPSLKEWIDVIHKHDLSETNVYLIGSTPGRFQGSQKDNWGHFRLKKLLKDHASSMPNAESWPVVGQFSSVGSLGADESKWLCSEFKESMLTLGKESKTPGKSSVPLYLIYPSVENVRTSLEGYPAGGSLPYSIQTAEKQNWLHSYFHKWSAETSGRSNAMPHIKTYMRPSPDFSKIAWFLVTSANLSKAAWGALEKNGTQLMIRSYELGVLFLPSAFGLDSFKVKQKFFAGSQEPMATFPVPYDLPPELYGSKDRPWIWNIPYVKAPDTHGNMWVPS
#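 Enzyme-compound mixtures sat 15 min at room temperature, followed by a 5 min reaction with 15 nM final substrate and 10 min with AlphaScreen beads. Recombinant human Tdp1 was used at 1 nM final.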
# TGFb inhibitor: qHTS for Inhibitors of TGF-b | 1.2% of 410,000 active | Potency, µM (top dose mostly 46.1 µM), inactives show at the highest dose activity, negative = inhibition, usual class: inhibitors | HepG2 CAGA-GFP TGF-b/SMAD3 reporter, GFP fluorescence, 18 h; TGF-beta stimulated, 500 pg/mL final; note: potency is the fitted concentration of half-maximal effect; % is set by controls: 0 for no effect and ±100 for the full control effect; nearly all actives have a fitted effect of over 65% in size
#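 TGF-beta reporter screen: HEPG2 CAGA-GFP, 1% FBS, 500 pg/mL TGF-beta final, 18 h; per-cell GFP summed per well; curves fitted and categorized by class.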
# DT40 TDP1 CPT: qHTS for Inhibitors of human tyrosyl-DNA phosphodiesterase 1 (TDP1): qHTS in cells in presence of CPT; chicken DT40 Tdp1-/-;hTDP1 cells + 20 nM CPT, ATP luminescence, 48 h; Potency, µM (highest dose often 46.2 µM), for inactives: top-dose activity change, negative = growth inhibition, hits mostly inhibitors; 12% of 420,000 active; note: potency is the fitted concentration of half-maximal effect; % is set by controls: 0 for no effect and ±100 for the full control effect; nearly all actives have a fitted effect of over 55% in size
#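 Cell growth measured by CellTiter-Glo luminescence after a minimum 48 h, 37 C compound exposure with 20 nM CPT in Tdp1-knockout DT40 cells stably expressing hTDP1, seeded 400/well; qHTS titration format.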
# Starred values were filed as active, the others as inactive; ? = inconclusive; · = no result shown; [ ] = another dose, or the depositor's remark. Unless noted, calls come from the whole dose curve; as a rule, active = well fitted curve in the direction sought with a large enough effect; inconclusive = small, poorly fitted or top-dose-only effect, or another doubt; inactive = no such curve, though single readings can be large; an effect the other way counts as inactive or inconclusive.
SMILES,TDP1 cell noCPT,HepG2 viability,IL-1B inflam inh,TDP1 inh,TGFb inhibitor,DT40 TDP1 CPT
CN(CC[C@@H](Oc1ccc(-c2ccccc2)cc1)c1ccc(F)cc1)CC(=O)O,?,·,·,8%[56.1 µM],·,?
COc1ccc2nc3c(cc2c1)Cc1ccccc1-3,·,·,·,9%,·,·
Cc1ccc(C2=NN(S(C)(=O)=O)C(c3ccc4c(c3)OCO4)C2)cc1 (configuration not stated),13µM*,-22%,10,3%,51%,21µM*
COc1ccc(/C=C/c2cccc[n+]2C)c(O)c1,18µM*,-2%,-13,·,?,?
C#CCOCCOCCOCCNc1nc(N2CCN(C(=O)CCCCCCCCCCNC(=O)[C@H]([C@@H](C)CC)n3cc(CCCCCN)nn3)CC2)nc(N2CCN(C(=O)CCCCCCCCCCNC(=O)[C@@H]([C@H](C)CC)n3cc(CCCCCN)nn3)CC2)n1,·,·,·,11%,·,·
C#CCOCCOCCOCCNc1nc(N2CCN(C(=O)CCCCCCCCCCNC(=O)Cn3cc(CCCCCN)nn3)CC2)nc(N2CCN(C(=O)CCCCCCCCCCNC(=O)[C@H]([C@@H](C)CC)n3cc(CCCCN=C(N)N)nn3)CC2)n1,?,-102%,-110*,15%,?,21µM*
COc1ccc(CCNc2nc(C)nc3c2oc2ccccc23)cc1OC,4.1µM*,-24%,?,6%,-9%,3.7µM*
O=C(c1[nH]c(C(F)(F)F)nc1-c1ccccc1)N1CCN(C(=O)C2CCCO2)CC1 (configuration not stated),9%,-51%,0,·,3%,-4%
CCn1cc(/C=C(\NC(=O)c2ccccc2Cl)C(=O)NCCCn2ccnc2)c2ccccc21,?,-4%,·,10%,-21%,?
O=C(c1cc(-c2ccccc2Cl)on1)N1CCN(C(=O)c2ccco2)CC1,-13%,-5%,-29,6%,-12%,-10%
O=C(c1ccc(=O)[nH]n1)N1CCN(S(=O)(=O)c2cccc(F)c2)CC1,-20%,-2%,8,0%,-3%,6%
CCOC(=O)c1cc(-c2ccccc2)n(CCC(=O)Nc2nc3c(C)cccc3s2)c1C,13µM*,-33%,·,7%,?,13µM*
COc1ccc(-c2cc(-c3c(O)c(OC)c4occc4c3OC)[nH]n2)cc1,5.8µM*,-27%,?,6%,?,5.8µM*
Cc1ccc(C(=O)Nc2nnc(S(=O)(=O)N3c4ccccc4CC3C)s2)cc1 (configuration not stated),23µM*,-24%,·,0%,-29%,?
O=c1c2c3c(sc2ncn1/N=C/c1ccc([N+](=O)[O-])o1)CCCC3,2.3µM*,-10%,-89*,3%,0%,2.6µM*
CCC(C)n1c(=N)c(C(=O)NC2CCCCC2)cc2c(=O)n3cc(C)ccc3nc21 (configuration not stated),7%,-18%,·,·,9%,-7%
COc1cc(-c2cc(C)c3cccc(OC)c3n2)cc2c1OCCN(C(=O)CCn1ccc(C)n1)C2,23µM*,·,·,·,·,-16%[9.04 µM]
O=C(c1ccco1)N1CCN(Cc2cccc3ccccc23)CC1,?,-16%,-24,4%[0.0935 µM],-2%,8.2µM*
CCn1c(SCC(=O)NC2CCCC2)nnc1C(C)NC(=O)c1ccccc1Br (configuration not stated),0%,-3%,22,·,-3%,-11%
COc1ccc(C(=O)NC(Nc2ccc(C)cc2)C(Cl)(Cl)Cl)cc1 (configuration not stated),18µM*,-6%,-72*,1%,11µM*,21µM*
Cc1sc(NC(=O)c2ccco2)c(C(c2ccccc2)N2CCC(C)CC2)c1C (configuration not stated),6.5µM*,-14%,-22,1%,?,10µM*
CCOC(=O)/C(C#N)=C/c1cc(C)n(-c2ccccc2)c1C,21µM*,-5%,-12,3%,-4%,16µM*
COCc1c(C(=O)NCCOc2ccc(Cl)cc2)oc2ccccc12,23µM*,-27%,3,-8%[56.1 µM],-22%,26µM*
Cn1c(=O)c2sccc2n2c(CCCC(=O)NCc3ccc(F)cc3)nnc12,-19%,1%,28,3%,?,3%
COc1ccccc1N1CCN(C(=O)CCCn2c(=O)[nH]c3ccsc3c2=O)CC1,?,-1%,-18,7%,15%,-19%
SMILES,TDP1 cell noCPT,HepG2 viability,IL-1B inflam inh,TDP1 inh,TGFb inhibitor,DT40 TDP1 CPT
Cc1ccc(NS(=O)(=O)c2ccc(Br)s2)cc1S(=O)(=O)N1CCOCC1,-15%,4%,23,6%,13%,7%
O=C1CCN(CCc2ccccc2)CCN1[C@H](CSc1ccccc1)Cc1ccccc1,11µM*,-2%,-64*,·,?,21µM*
O=C(CCNC(=O)c1ccccc1Cl)Nc1nc(-c2ccc(F)cc2)cs1,?,-18%,-69*,8%,?,?
O=C(Nc1ccc(S(=O)(=O)N2CCCC2)cc1)c1cccs1,-26%,-10%,-4,5%,?,-28%
C/C(=N\NC(=O)C(N)=O)c1cccc(C(F)(F)F)c1,-1%,-1%,2,3%,-25%,7%
COCCCNC(=O)C[C@@H]1C[C@@]2(C(=O)OC)CC(C)(C)CC=C2N(CCc2ccc(OC)c(OC)c2)C1=O,-3%,·,-6,·,·,-15%
Clc1cccc(-c2nc3ccc(Cl)cn3c2Cc2ccccc2)c1,16µM*,-36%,20,·,?,?
CC(=O)c1cccc(Nc2nc(-c3ccccc3Cl)nc3ccccc23)c1,10µM*,-40%,·,-8%[12.3 µM],1%,15µM*
CCOc1ccccc1C(=O)NCC(=O)N1CCN(Cc2ccc3c(c2)OCO3)CC1,?,-1%,-80*,0%,6%,29µM*
CCOc1ccc(CCN2C(=S)N([C@@H](CC(C)C)CN3CCCC3CN3C(=S)NC[C@@H]3CC(C)C)C[C@@H]2Cc2ccccc2)cc1 (some centres not stated),18µM*,-34%,15,·,-25%,16µM*
CC(C)OCCCN1C(=O)c2[nH]nc(-c3ccccc3O)c2C1c1cccc(OCc2ccccc2)c1 (configuration not stated),?,16µM*,·,4%,?,10µM*
O=C(NCCN1CCOCC1)c1ccc2c(c1)N(Cc1ccccc1)CCS2,?,-40%,-2,4%,?,?
Cc1noc(C)c1S(=O)(=O)N1CCC(C(=O)NC2CCN(Cc3ccccc3)CC2)CC1,11µM*,-22%,-7,0%,?,?

# Screens deposited in PubChem by National Center for Advancing Translational Sciences (NCATS).
